Measurements taken from ChEMBL document CHEMBL3433997, “St. Jude Leishmania screening dataset” (2016).

The compounds below were run against Solute carrier family 2, facilitated glucose transporter member 1 (Homo sapiens) (UniProt P11166) (assay: ST_JUDE_LEISH: Cytotoxicity at 2uM final concentration against transgenic Leishmania Mexicana promastigotes LmGLUT1 that are glucose transport deficient and complemented with the human glucose transporter GLUT1. Activity is measured by DNA content using SYBR green in vitro).
Sequence of Solute carrier family 2, facilitated glucose transporter member 1 (Homo sapiens) (P11166 whole entry): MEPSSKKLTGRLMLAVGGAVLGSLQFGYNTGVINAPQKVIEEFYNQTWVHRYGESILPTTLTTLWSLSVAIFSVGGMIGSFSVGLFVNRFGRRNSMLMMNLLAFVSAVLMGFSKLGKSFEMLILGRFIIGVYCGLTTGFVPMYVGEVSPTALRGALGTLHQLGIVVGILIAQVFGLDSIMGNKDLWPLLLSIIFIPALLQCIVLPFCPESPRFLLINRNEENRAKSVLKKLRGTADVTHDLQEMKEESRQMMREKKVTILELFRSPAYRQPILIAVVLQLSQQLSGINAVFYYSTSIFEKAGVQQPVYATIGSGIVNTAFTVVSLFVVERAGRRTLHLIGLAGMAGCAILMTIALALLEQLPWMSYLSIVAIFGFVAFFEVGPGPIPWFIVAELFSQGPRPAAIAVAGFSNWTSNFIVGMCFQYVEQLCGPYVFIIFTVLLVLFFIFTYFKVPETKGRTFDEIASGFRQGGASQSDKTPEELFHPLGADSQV
Type: functional
`COc1cc(SC)ccc1C(=O)N1CC(C)CC(C)C1` (stereo not given) gave an inhibition of 11.1%. For `CC(C)C[C@H](NC(=O)c1cc(-c2ccc(F)cc2)no1)C(=O)O.CC(C)C[C@H](NC(=O)c1conc1-c1ccc(F)cc1)C(=O)O`, the inhibition was 1.19%. `Cc1cc(F)ccc1-c1nc(Nc2ccncc2)c2ccn(C)c2n1` gave an inhibition of 1.12%. `COc1ccc(NC(=O)Nc2ccc(-c3ccccc3)cc2)cc1Cn1cnc(N2CCCNCC2)cc1=O` gave an inhibition of 3.65%. `O=C(/C=C/c1ccc(Cl)c(Cl)c1)NCCCCCCN1CCCN(C(=O)Nc2cc(Cl)cc(Cl)c2)CC1` gave an inhibition of 0.67%. Work on `CN(C(=O)/C=C/c1cc(C(F)(F)F)ccc1F)C1CCN(CCCCCNC(=O)/C=C/c2ccc(Cl)c(Cl)c2)CC1` yielded an inhibition of 3.67%. In the case of `[O-][s+]1c(Cl)c(-c2ccc(Cl)cc2)c2ccc(Cl)cc21` (stereo not given), the inhibition is reported as 6.36%. `Cc1ccc(Cc2c[nH]c(NCCSCc3ccc(CN4CCOCC4)o3)nc2=O)cn1` showed an inhibition of 2.52%. In the case of `c1nc2nc3c(c(Nc4ccc5c(c4)CCC5)n2n1)CCC3`, the inhibition is reported as 3.23%. `O=C(NCCCN1CCOCC1)c1csc(Nc2ccc(Cl)c(Cl)c2)n1` was tested, and the inhibition was 0.69%. For `COc1cccc(C2(c3cccc(OC)c3)N=C(N)N(CCCc3ccccc3)C2=O)c1`, the inhibition was -0.49%. In the case of `Cc1nnsc1C(=O)Nc1ccc(-c2cccc(-c3nc4cc(C(F)(F)F)ccc4[nH]3)c2)cc1`, the inhibition is reported as 0.51%. For `Cc1cc(N(C)C)nc(Nc2ccc(NC(=O)C(C)Oc3ccccc3)cc2)n1` (stereo not given), the inhibition was 13.2%. Work on `Cc1ncccc1C(=O)Nc1ccc(-c2cccc(-c3nc4cccc(C)c4[nH]3)c2)cc1` yielded an inhibition of 0.98%. `Oc1cc(Nc2ccnc3cc(-c4ccc(CN5CCCCC5)o4)ccc23)c(Cl)cc1F` gave an inhibition of 3.23%. `CCc1c(C)nc(-n2nc(C)cc2NC(=O)CCc2ccccc2)[nH]c1=O` gave an inhibition of 0.86%. `CCN(CC)S(=O)(=O)c1ccc(C(C)NC(=O)c2ccccc2COc2ccccc2)cc1` (stereo not given) was tested, and the inhibition was 6.67%. With `Cc1nnc(Sc2ncnc3scc(-c4ccc(F)cc4)c23)s1` the inhibition was 2.38%. For `Cc1ccccc1CN1CCCN(Cc2ccc(C(=O)Nc3ccc(Cl)cc3)cc2)CC1`, the inhibition was 7.5%. With `Oc1ccc2nc(NCCCc3ccccc3)nc(NCCc3ccccc3)c2c1` the inhibition was 3.71%. Work on `c1csc(-c2nc(N3CCCC3)ncc2-c2ccsc2)n1` yielded an inhibition of 0.85%. Work on `Cc1nc(N)nc(N)c1OCc1cccc2c1ccc1ccccc12` yielded an inhibition of 3.53%. `COc1ccc(Cl)cc1N1CCN(CCCNC(=O)c2ccc(-c3nc4cc(Cl)c(F)cc4[nH]3)s2)CC1` gave an inhibition of 6.45%. `COc1cc(CS(C)(=O)=O)ccc1Nc1nccc(-c2c(-c3cccc(NC(=O)c4c(F)cccc4F)c3)nn3ccccc23)n1` was tested, and the inhibition was 13.5%. Work on `O=C(NCc1ccccc1)c1nn(CCCN2CCC(N3CCCC3)CC2)cc1-c1ccc(Cl)c(Cl)c1` yielded an inhibition of 4.94%. `O=C(C=Cc1ccc(-c2ccccc2)cc1)N1CCC(CCN2CCC(c3c[nH]c4ccccc34)CC2)CC1` was tested, and the inhibition was 2.14%. Work on `Cc1cccc2nc(-c3ccc(-c4ccc(NC(=O)Nc5ccc(Cl)c(Cl)c5)cc4)cc3)[nH]c12` yielded an inhibition of 2.18%. Compound `CC(C)C(=O)NC(c1ccc(Cl)cc1)c1ccc2cccnc2c1O` (stereo not given) has an inhibition of 3.14%. With `COCCCN=C(S)NN=C(C)c1ccccn1` the inhibition was 0.61%. `COc1cncc(/C=C/c2cncc(C(=O)NCCc3ccc(Cl)cc3Cl)c2)c1` was tested, and the inhibition was 4.53%. In the case of `CCOc1ccc(C(=O)Nc2cc(Cl)ccc2O)cc1Cl`, the inhibition is reported as -1.03%. `Nc1nc(N)c2nc(C3CC=CCC3)c(N)nc2n1` (stereo not given) showed an inhibition of 2.95%. With `Cc1ccc(-c2nc(NC(=O)Nc3ccc(C(F)(F)F)cc3)sc2C)cc1Cl` the inhibition was 5.17%. Compound `CCCCCCCc1c(C)nc2c(OC)cccc2c1O` has an inhibition of 5.31%. `O=C(/C=C/c1ccc2ccccc2c1)NCCCCCN1CCC(c2c[nH]c3ccccc23)CC1` gave an inhibition of 3.34%. With `CCOc1ccc(Br)cc1/C=C/C(=O)Nc1ccc(C2CCN(C)CC2)cc1` the inhibition was 9.52%. With `COC(=O)c1cccc(CNCc2ccc(-c3cccc(-c4nc5cccc(C)c5[nH]4)c3)cc2)c1` the inhibition was -0.37%. `O=C(Cc1c[nH]cn1)Nc1ccc(-c2cccc(-c3nc4cc(F)ccc4[nH]3)c2)cc1` was tested, and the inhibition was 1.49%. `COc1ccc(NS(=O)(=O)c2cccc(C(=O)Nc3ccc(C(F)(F)F)cc3)c2)cc1N1CCN(CC(C)C)CC1` showed an inhibition of 7.82%. Work on `Cc1cc(N2CCCC2)nc(NC(=N)Nc2cccc(C(F)(F)F)c2)n1` yielded an inhibition of 6.6%.

The compounds below were run against Hexose transporter 1 (Plasmodium falciparum) (UniProt O97467) (assay: ST_JUDE_LEISH: Cytotoxicity at 2uM final concentration against transgenic Leishmania Mexicana promastigotes LmPfHT that are glucose transport deficient and complemented with the Plasmodium falciparum hexose transporter. Activity is measured by DNA content using SYBR green in vitro).
Type: functional
Compound `COc1cc(SC)ccc1C(=O)N1CC(C)CC(C)C1` (stereo not given) has an inhibition of 11.1%. In the case of `CC(C)C[C@H](NC(=O)c1cc(-c2ccc(F)cc2)no1)C(=O)O.CC(C)C[C@H](NC(=O)c1conc1-c1ccc(F)cc1)C(=O)O`, the inhibition is reported as 2.32%. `Cc1cc(F)ccc1-c1nc(Nc2ccncc2)c2ccn(C)c2n1` showed an inhibition of 2.6%. Work on `COc1ccc(NC(=O)Nc2ccc(-c3ccccc3)cc2)cc1Cn1cnc(N2CCCNCC2)cc1=O` yielded an inhibition of 2.02%. Compound `O=C(/C=C/c1ccc(Cl)c(Cl)c1)NCCCCCCN1CCCN(C(=O)Nc2cc(Cl)cc(Cl)c2)CC1` has an inhibition of 0.41%. `CN(C(=O)/C=C/c1cc(C(F)(F)F)ccc1F)C1CCN(CCCCCNC(=O)/C=C/c2ccc(Cl)c(Cl)c2)CC1` was tested, and the inhibition was 3.45%. Work on `[O-][s+]1c(Cl)c(-c2ccc(Cl)cc2)c2ccc(Cl)cc21` (stereo not given) yielded an inhibition of 8.82%. For `Cc1ccc(Cc2c[nH]c(NCCSCc3ccc(CN4CCOCC4)o3)nc2=O)cn1`, the inhibition was 0.59%. Work on `c1nc2nc3c(c(Nc4ccc5c(c4)CCC5)n2n1)CCC3` yielded an inhibition of -0.85%. `O=C(NCCCN1CCOCC1)c1csc(Nc2ccc(Cl)c(Cl)c2)n1` gave an inhibition of 0.58%. Work on `COc1cccc(C2(c3cccc(OC)c3)N=C(N)N(CCCc3ccccc3)C2=O)c1` yielded an inhibition of -0.23%. Compound `Cc1nnsc1C(=O)Nc1ccc(-c2cccc(-c3nc4cc(C(F)(F)F)ccc4[nH]3)c2)cc1` has an inhibition of 0.86%. `Cc1cc(N(C)C)nc(Nc2ccc(NC(=O)C(C)Oc3ccccc3)cc2)n1` (stereo not given) showed an inhibition of 14.5%. For `Cc1ncccc1C(=O)Nc1ccc(-c2cccc(-c3nc4cccc(C)c4[nH]3)c2)cc1`, the inhibition was 0.96%. For `Oc1cc(Nc2ccnc3cc(-c4ccc(CN5CCCCC5)o4)ccc23)c(Cl)cc1F`, the inhibition was 6.46%. `CCc1c(C)nc(-n2nc(C)cc2NC(=O)CCc2ccccc2)[nH]c1=O` gave an inhibition of 2.79%. `CCN(CC)S(=O)(=O)c1ccc(C(C)NC(=O)c2ccccc2COc2ccccc2)cc1` (stereo not given) showed an inhibition of 5.1%. With `Cc1nnc(Sc2ncnc3scc(-c4ccc(F)cc4)c23)s1` the inhibition was 3.03%. `Cc1ccccc1CN1CCCN(Cc2ccc(C(=O)Nc3ccc(Cl)cc3)cc2)CC1` gave an inhibition of 6.18%. For `Oc1ccc2nc(NCCCc3ccccc3)nc(NCCc3ccccc3)c2c1`, the inhibition was 4.97%. `c1csc(-c2nc(N3CCCC3)ncc2-c2ccsc2)n1` showed an inhibition of -0.18%. `Cc1nc(N)nc(N)c1OCc1cccc2c1ccc1ccccc12` showed an inhibition of 6.28%. In the case of `COc1ccc(Cl)cc1N1CCN(CCCNC(=O)c2ccc(-c3nc4cc(Cl)c(F)cc4[nH]3)s2)CC1`, the inhibition is reported as 5.41%. `COc1cc(CS(C)(=O)=O)ccc1Nc1nccc(-c2c(-c3cccc(NC(=O)c4c(F)cccc4F)c3)nn3ccccc23)n1` gave an inhibition of 20.7%. For `O=C(NCc1ccccc1)c1nn(CCCN2CCC(N3CCCC3)CC2)cc1-c1ccc(Cl)c(Cl)c1`, the inhibition was 0.77%. Compound `O=C(C=Cc1ccc(-c2ccccc2)cc1)N1CCC(CCN2CCC(c3c[nH]c4ccccc34)CC2)CC1` has an inhibition of 9.22%. `Cc1cccc2nc(-c3ccc(-c4ccc(NC(=O)Nc5ccc(Cl)c(Cl)c5)cc4)cc3)[nH]c12` showed an inhibition of 1.99%. For `CC(C)C(=O)NC(c1ccc(Cl)cc1)c1ccc2cccnc2c1O` (stereo not given), the inhibition was 5.18%. Compound `COCCCN=C(S)NN=C(C)c1ccccn1` has an inhibition of -0.03%. `COc1cncc(/C=C/c2cncc(C(=O)NCCc3ccc(Cl)cc3Cl)c2)c1` showed an inhibition of 5.13%. In the case of `CCOc1ccc(C(=O)Nc2cc(Cl)ccc2O)cc1Cl`, the inhibition is reported as 0.11%. In the case of `Nc1nc(N)c2nc(C3CC=CCC3)c(N)nc2n1` (stereo not given), the inhibition is reported as 3.81%. Compound `Cc1ccc(-c2nc(NC(=O)Nc3ccc(C(F)(F)F)cc3)sc2C)cc1Cl` has an inhibition of 1.68%. With `CCCCCCCc1c(C)nc2c(OC)cccc2c1O` the inhibition was 8.11%. `O=C(/C=C/c1ccc2ccccc2c1)NCCCCCN1CCC(c2c[nH]c3ccccc23)CC1` showed an inhibition of 5.66%. Work on `CCOc1ccc(Br)cc1/C=C/C(=O)Nc1ccc(C2CCN(C)CC2)cc1` yielded an inhibition of 7.2%. `COC(=O)c1cccc(CNCc2ccc(-c3cccc(-c4nc5cccc(C)c5[nH]4)c3)cc2)c1` was tested, and the inhibition was -1.65%. `O=C(Cc1c[nH]cn1)Nc1ccc(-c2cccc(-c3nc4cc(F)ccc4[nH]3)c2)cc1` showed an inhibition of 4.07%. `COc1ccc(NS(=O)(=O)c2cccc(C(=O)Nc3ccc(C(F)(F)F)cc3)c2)cc1N1CCN(CC(C)C)CC1` was tested, and the inhibition was 4.29%. Compound `Cc1cc(N2CCCC2)nc(NC(=N)Nc2cccc(C(F)(F)F)c2)n1` has an inhibition of 7.28%.
